Results filed as inconclusive are left out. The source made the active and inactive calls. Calls follow the shape of the dose curve; as a rule, active = well fitted cell-killing curve with a large enough effect; inconclusive = small, poorly fitted or top-dose-only effect, or effect the other way; inactive = flat fitted curve, though single readings scatter.
Key:
Assay in all cases: Primary qHTS to identify gynecologic anti-cancer compounds using libraries of approved drugs and bioactive compounds (AID 1345084); also: nearly all actives have a fitted effect of over 55% in size
Conditions in all cases: Gynecologic cancer cell panel viability, ATPlite luminescence, 48 h; series mostly up to 57.5 µM
OV90 = test system: OV90
In short: (§1)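 Five-point cytotoxicity, 48 h drug exposure at 37 C, 5% CO2, on cells seeded 16 h beforehand. ATP content read by ATPlite luminescence.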

PA-1 = test system: PA-1
In short: as §1

SKOV3 = test system: SKOV3
In short: as §1

Tov-21-G = test system: Tov-21-G
In short: as §1

Tov112D = test system: Tov112D
In short: as §1
% is scaled to controls: 0 for no effect and ±100 for the full control effect.

C=CC1(C)CC2CCC3C(C)(C(=O)O)CCCC3(C)C2=CC1=O (stereo not given)
inactive: Potency (OV90) | Potency (PA-1) | Potency (SKOV3) | Potency (Tov-21-G) | Potency (Tov112D)

COC(=O)[C@]1(Cc2ccc(O)c(CC=C(C)C)c2)OC(=O)C(O)=C1c1ccc(O)cc1
inactive: Potency (OV90) | Potency (PA-1) | Potency (SKOV3) | Potency (Tov-21-G) | Potency (Tov112D)

CC(=O)O[C@@H]1C(=O)C(C)=C(CCC(C)CC(=O)O)[C@@]2(C)CCCC(C)(C)C12 (stereo not given in full)
inactive: Potency (OV90) | Potency (PA-1) | Potency (SKOV3) | Potency (Tov-21-G) | Potency (Tov112D)

CCc1nnc(NS(=O)(=O)c2ccc(NC(=S)NC(=O)/C=C/c3ccc(F)cc3)cc2)s1
inactive: Potency (OV90) | Potency (PA-1) | Potency (SKOV3) | Potency (Tov-21-G) | Potency (Tov112D)

COc1cc(/C=C/C(=O)O[C@@H]2C[C@](O)(C(=O)O)C[C@@H](O)[C@H]2O)ccc1O
inactive: Potency (OV90) | Potency (PA-1) | Potency (SKOV3) | Potency (Tov-21-G) | Potency (Tov112D)

Cn1c2ccc(NC(=O)c3ccccc3)cc2c(=O)n2nc(C(=O)O)cc12
inactive: Potency (OV90) | Potency (PA-1) | Potency (SKOV3) | Potency (Tov-21-G) | Potency (Tov112D)

CCC(C)(C)C1CCc2c(sc(NC(=O)c3ccc(Br)cc3)c2C#N)C1 (stereo not given)
inactive: Potency (OV90) | Potency (PA-1) | Potency (SKOV3) | Potency (Tov-21-G) | Potency (Tov112D)

CC(=O)OC12CC(C)C(OC(=O)c3ccccc3)C1/C=C(/C)C(OC(=O)c1ccccc1)CC(=O)C(C)(C)/C=C/C(C)C2=O (stereo not given)
inactive: Potency (OV90) | Potency (PA-1) | Potency (SKOV3) | Potency (Tov-21-G) | Potency (Tov112D)

COc1ccc2[nH]c(S(=O)Cc3ncc(C)c(OC)c3C)nc2c1 (stereo not given)
inactive: Potency (OV90) | Potency (PA-1) | Potency (SKOV3) | Potency (Tov-21-G) | Potency (Tov112D)

O=C(CCc1ccccc1)c1c(O)c([C@@H]2O[C@H](CO)[C@@H](O)[C@H](O)[C@H]2O)c(O)c([C@@H]2O[C@H](CO)[C@@H](O)[C@H](O)[C@H]2O)c1O
inactive: Potency (OV90) | Potency (PA-1) | Potency (SKOV3) | Potency (Tov-21-G) | Potency (Tov112D)

CC(=O)OC[C@@]12C(=O)C[C@@H](C)[C@]3(C[C@@H](c4ccoc4)OC3=O)[C@H]1CC[C@H](OC(C)=O)[C@]21CO1
inactive: Potency (OV90) | Potency (PA-1) | Potency (SKOV3) | Potency (Tov-21-G) | Potency (Tov112D)

CC1OC(OC2CCC3(C)C(CCC4(C)C3C=CC35OCC6(CCC(C)(C)CC63)CCC45C)C2(C)CO)C(OC2OC(CO)C(O)C(O)C2O)C(O)C1OC1OC(CO)C(O)C(O)C1O (stereo not given)
inactive: activity change, negative = cytotoxicity (OV90) -14.8% [at 11.6 µM] | activity change, negative = cytotoxicity (PA-1) 5.66% [at 11.6 µM] | activity change, negative = cytotoxicity (SKOV3) 6.92% [at 11.6 µM] | activity change, negative = cytotoxicity (Tov-21-G) 3.71% [at 11.6 µM] | activity change, negative = cytotoxicity (Tov112D) 11.6% [at 11.6 µM]

C=CC(C)(CCC=C(C)C)O[C@@H]1O[C@H](CO)[C@@H](O)[C@H](O)[C@H]1O (stereo not given in full)
inactive: Potency (OV90) | Potency (PA-1) | Potency (SKOV3) | Potency (Tov-21-G) | Potency (Tov112D)

CC1(C)CC[C@]2(C(=O)O[C@@H]3O[C@H](CO)[C@@H](O)[C@H](O)[C@H]3O)CC[C@]3(C)C(=CCC4[C@@]5(C)CC[C@H](O[C@H]6O[C@H](CO)[C@@H](O)[C@H](O[C@@H]7O[C@H](CO)[C@@H](O)[C@H](O)[C@H]7O)[C@H]6O)C(C)(C)C5CC[C@]43C)[C@@H]2C1 (stereo not given in full)
inactive: activity change, negative = cytotoxicity (OV90) -0.2% [at 11.6 µM] | activity change, negative = cytotoxicity (PA-1) 3.09% [at 11.6 µM] | activity change, negative = cytotoxicity (SKOV3) -4.14% [at 11.6 µM] | activity change, negative = cytotoxicity (Tov-21-G) -3.87% [at 11.6 µM] | activity change, negative = cytotoxicity (Tov112D) -5.45% [at 11.6 µM]

CC(C)CC(=O)OC[C@@]1(O)C[C@@]23CC[C@H]4[C@@](C)(CCC[C@@]4(C)C(=O)O)[C@@H]2CC[C@@H]1C3
inactive: Potency (OV90) | Potency (PA-1) | Potency (SKOV3) | Potency (Tov-21-G) | Potency (Tov112D)

CC1CCC2(C(=O)O)CCC3(C)C(=CCC4C5(C)CCC(O)C(C)(C(=O)O)C5CCC43C)C2C1(C)O (stereo not given)
inactive: Potency (OV90) | Potency (PA-1) | Potency (SKOV3) | Potency (Tov-21-G) | Potency (Tov112D)

CC(=O)OCC1=C[C@@H]2OC(=O)C3=CO[C@@H](O[C@@H]4O[C@H](CO)[C@@H](O)[C@H](O)[C@H]4O)[C@H]1[C@@H]32
inactive: Potency (OV90) | Potency (PA-1) | Potency (SKOV3) | Potency (Tov-21-G) | Potency (Tov112D)

O=C1C(Cl)=C(N2CCOCC2)C(=O)N1c1ccc(Cl)c(Cl)c1
inactive: Potency (OV90) | Potency (PA-1) | Potency (SKOV3) | Potency (Tov-21-G) | Potency (Tov112D)

O=C(O)CC1CCC(c2ccc(NC(=O)c3nnc(Nc4ccc(F)c(F)c4)o3)cc2)CC1 (stereo not given)
inactive: Potency (OV90) | Potency (PA-1) | Potency (SKOV3) | Potency (Tov-21-G) | Potency (Tov112D)

OC[C@@]1(O)CO[C@H](OC[C@H]2O[C@@H](OCCc3ccccc3)[C@H](O)[C@@H](O)[C@@H]2O)[C@@H]1O
inactive: Potency (OV90) | Potency (PA-1) | Potency (SKOV3) | Potency (Tov-21-G) | Potency (Tov112D)

Source: PubChem BioAssay (NCATS)
